Results as given in the supplement of paper PMC10849652.
The full data set covers some 7,900 targets. This sample favours those with a hit. About 0.6% of all pairs of compound and target were hits.

These targets were tested with O=C(CCCCCCNC(=O)c1cnc(N(c2ccccc2)c2ccccc2Cl)nc1)NO [citarinostat] (assay: log2 fold change, soluble protein after heating vs DMSO (PISA); higher = thermal stabilisation; K562 cells, 10 uM, 30 min; active = over 0.2 and 3.5 SD of the protein, either way, in both replicates (recomputed)).
How it was run: (§1)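 K562 cells at 2×10^6 cells/mL were treated with 10 μM compound for 30 min. Aliquots were heated for 3 min across 48°C-58°C, pooled, and extracted in PBS with 0.5% NP-40 at 4°C; soluble protein was the supernatant after 21,000xg for 90 min. Soluble protein was quantified by TMTpro 16plex LC-MS/MS with channel sums equalised, and reported as log2 fold change in thermal stability against DMSO controls, with values from duplicates.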

Sequence of UniProt Q08AE8 (Q08AE8 whole entry, looked up): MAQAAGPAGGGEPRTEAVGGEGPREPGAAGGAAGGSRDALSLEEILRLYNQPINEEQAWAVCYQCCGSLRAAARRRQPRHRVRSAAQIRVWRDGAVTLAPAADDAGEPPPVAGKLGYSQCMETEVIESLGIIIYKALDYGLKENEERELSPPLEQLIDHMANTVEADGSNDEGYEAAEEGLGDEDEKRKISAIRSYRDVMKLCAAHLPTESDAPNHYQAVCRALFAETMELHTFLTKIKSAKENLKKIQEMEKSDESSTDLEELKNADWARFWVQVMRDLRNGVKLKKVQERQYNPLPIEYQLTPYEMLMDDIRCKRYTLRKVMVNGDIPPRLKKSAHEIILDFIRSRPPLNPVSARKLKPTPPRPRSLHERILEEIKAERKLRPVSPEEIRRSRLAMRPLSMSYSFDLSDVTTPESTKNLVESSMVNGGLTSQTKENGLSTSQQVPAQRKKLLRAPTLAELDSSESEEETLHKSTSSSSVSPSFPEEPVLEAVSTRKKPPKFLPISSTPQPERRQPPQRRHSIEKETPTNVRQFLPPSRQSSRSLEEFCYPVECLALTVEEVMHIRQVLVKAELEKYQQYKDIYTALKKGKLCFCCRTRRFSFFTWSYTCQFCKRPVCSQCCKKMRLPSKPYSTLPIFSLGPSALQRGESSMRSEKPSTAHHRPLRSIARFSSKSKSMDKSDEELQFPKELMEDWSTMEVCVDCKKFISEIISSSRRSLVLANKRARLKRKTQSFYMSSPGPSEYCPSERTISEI
Sequence of UniProt P08047 (P08047 whole entry, looked up): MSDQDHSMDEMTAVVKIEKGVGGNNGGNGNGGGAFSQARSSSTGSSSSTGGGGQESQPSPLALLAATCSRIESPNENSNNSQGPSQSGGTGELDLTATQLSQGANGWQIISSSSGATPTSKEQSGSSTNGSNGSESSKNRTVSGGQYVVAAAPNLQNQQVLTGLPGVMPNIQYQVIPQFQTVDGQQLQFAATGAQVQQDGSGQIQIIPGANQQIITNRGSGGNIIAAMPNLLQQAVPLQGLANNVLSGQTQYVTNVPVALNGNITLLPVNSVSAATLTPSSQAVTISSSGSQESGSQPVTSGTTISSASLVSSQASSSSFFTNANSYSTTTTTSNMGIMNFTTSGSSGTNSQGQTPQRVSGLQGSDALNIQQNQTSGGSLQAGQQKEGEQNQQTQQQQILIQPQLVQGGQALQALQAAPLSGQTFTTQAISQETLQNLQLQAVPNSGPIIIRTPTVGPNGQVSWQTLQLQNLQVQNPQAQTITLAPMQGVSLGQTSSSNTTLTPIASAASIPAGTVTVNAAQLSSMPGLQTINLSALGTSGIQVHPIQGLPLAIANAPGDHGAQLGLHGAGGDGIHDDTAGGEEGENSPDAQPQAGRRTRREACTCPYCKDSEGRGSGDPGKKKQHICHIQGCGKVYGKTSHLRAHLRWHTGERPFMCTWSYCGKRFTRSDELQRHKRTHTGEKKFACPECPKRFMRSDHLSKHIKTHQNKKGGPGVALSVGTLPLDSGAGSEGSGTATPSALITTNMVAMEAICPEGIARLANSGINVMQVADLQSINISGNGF
Sequence of UniProt Q9NRS6 (Q9NRS6 whole entry, looked up): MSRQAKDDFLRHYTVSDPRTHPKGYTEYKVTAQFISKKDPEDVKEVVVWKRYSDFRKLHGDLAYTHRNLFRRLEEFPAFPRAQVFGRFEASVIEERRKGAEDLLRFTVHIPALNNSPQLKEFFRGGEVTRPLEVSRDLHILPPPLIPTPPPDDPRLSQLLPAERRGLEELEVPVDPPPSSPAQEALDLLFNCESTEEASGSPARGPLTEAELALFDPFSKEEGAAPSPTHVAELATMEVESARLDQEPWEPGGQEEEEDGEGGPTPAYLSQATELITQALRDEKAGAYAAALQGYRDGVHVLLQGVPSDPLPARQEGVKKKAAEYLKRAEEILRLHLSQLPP
Sequence of UniProt O60271 (O60271 whole entry, looked up): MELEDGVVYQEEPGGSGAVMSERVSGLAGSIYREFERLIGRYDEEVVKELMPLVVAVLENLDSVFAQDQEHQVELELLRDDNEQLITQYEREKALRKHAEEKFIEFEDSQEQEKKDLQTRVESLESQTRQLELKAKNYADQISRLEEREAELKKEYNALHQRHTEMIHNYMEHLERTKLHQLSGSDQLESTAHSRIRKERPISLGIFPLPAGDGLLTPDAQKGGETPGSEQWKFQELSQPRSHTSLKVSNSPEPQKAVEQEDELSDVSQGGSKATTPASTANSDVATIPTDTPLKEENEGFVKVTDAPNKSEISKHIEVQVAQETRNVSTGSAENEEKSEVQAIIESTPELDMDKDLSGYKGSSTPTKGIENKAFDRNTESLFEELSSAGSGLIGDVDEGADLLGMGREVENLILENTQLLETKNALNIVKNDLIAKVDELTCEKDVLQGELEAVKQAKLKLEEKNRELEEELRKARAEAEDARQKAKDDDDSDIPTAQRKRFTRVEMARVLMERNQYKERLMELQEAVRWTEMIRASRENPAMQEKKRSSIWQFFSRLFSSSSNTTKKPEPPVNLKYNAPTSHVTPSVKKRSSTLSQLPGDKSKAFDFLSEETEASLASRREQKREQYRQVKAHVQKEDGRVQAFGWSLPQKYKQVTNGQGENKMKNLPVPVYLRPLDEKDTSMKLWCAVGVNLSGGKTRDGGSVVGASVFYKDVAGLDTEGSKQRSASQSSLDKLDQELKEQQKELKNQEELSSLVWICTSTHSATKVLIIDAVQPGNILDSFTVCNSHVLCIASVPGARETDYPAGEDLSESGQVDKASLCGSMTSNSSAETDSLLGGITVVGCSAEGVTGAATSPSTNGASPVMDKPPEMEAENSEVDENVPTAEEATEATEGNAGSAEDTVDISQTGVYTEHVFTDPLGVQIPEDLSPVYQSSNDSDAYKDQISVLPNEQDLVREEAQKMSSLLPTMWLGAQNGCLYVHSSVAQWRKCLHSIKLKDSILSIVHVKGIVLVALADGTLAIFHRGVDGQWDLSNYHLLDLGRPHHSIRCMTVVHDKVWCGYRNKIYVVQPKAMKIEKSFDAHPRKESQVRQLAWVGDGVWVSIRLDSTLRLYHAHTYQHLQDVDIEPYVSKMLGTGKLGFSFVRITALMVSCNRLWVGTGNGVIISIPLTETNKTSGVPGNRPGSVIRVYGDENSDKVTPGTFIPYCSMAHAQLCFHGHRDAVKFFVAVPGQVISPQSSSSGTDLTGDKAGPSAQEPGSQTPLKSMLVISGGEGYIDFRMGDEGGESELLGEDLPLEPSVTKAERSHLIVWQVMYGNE
Sequence of UniProt Q9Y2H1 (Q9Y2H1 whole entry, looked up): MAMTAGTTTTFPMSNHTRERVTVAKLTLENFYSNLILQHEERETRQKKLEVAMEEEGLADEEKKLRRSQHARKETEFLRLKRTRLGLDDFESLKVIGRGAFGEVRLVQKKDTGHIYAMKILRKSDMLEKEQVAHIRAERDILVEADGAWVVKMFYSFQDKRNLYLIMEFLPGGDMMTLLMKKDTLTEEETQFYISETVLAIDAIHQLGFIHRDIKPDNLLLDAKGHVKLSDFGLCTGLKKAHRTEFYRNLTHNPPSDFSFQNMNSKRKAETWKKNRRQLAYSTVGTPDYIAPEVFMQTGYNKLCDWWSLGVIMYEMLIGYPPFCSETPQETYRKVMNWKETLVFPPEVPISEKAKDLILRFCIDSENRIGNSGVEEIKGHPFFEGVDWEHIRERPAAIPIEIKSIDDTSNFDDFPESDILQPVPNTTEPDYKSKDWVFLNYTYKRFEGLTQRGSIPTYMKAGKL
Sequence of UniProt Q92544 (Q92544 whole entry, looked up): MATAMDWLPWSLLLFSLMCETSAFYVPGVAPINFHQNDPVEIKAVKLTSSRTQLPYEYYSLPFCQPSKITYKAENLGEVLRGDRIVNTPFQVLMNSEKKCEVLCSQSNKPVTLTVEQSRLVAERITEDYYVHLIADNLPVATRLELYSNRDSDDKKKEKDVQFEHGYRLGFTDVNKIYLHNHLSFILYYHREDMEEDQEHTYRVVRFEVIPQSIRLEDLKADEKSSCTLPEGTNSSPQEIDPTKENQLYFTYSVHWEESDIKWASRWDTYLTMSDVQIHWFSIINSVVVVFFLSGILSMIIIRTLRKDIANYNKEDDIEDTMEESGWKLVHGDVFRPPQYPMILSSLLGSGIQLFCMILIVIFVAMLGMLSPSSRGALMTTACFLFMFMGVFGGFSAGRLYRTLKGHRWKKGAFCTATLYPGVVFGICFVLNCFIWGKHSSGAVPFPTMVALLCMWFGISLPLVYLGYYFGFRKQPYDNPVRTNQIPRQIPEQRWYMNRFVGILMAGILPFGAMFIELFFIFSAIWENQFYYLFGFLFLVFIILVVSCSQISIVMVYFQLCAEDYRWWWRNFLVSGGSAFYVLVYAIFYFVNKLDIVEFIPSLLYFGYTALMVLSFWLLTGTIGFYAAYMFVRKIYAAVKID
Sequence of UniProt Q96BZ9 (Q96BZ9 whole entry, looked up): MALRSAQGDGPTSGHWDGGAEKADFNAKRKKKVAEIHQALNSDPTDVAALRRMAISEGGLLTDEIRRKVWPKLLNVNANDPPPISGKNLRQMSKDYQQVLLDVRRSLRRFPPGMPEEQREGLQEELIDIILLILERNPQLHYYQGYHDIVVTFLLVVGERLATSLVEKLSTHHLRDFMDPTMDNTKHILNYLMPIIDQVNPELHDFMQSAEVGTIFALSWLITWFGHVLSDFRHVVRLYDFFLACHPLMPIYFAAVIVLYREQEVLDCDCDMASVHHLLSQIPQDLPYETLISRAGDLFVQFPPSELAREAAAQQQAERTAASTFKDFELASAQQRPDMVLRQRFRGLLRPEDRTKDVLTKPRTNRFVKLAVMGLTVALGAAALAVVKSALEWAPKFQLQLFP
Sequence of UniProt Q00059 (Q00059 whole entry, looked up): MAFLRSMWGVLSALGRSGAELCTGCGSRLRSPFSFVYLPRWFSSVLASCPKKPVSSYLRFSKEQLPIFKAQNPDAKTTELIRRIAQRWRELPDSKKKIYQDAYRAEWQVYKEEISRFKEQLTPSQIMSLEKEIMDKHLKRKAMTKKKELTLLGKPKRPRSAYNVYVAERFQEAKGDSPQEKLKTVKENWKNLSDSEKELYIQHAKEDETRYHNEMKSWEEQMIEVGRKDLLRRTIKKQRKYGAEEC

Target	log2 fold change
SYNE2 isoform 2 (UniProt Q8WXH0)	0.053 (inactive)
SPAG9 (UniProt O60271)	0.01 (inactive)
SRFBP1 (UniProt Q8NEF9)	0 (inactive)
SMC5 (UniProt Q8IY18)	-0.021 (inactive)
SLC38A7 (UniProt Q9NVC3)	0.085 (inactive)
SLC30A10 (UniProt Q6XR72)	-0.008 (inactive)
SMCHD1 (UniProt A6NHR9)	0.085 (inactive)
SLC44A2 isoform 2 (UniProt Q8IWA5)	0.091 (inactive)
SYNE1 (UniProt Q8NF91)	0.106 (inactive)
TENT5C (UniProt Q5VWP2)	0.144 (inactive)
SRCAP (UniProt Q6ZRS2)	0.014 (inactive)
TBC1D20 isoform 3 (UniProt Q96BZ9)	0.293 (inactive)
STK11IP (UniProt Q8N1F8)	-0.032 (inactive)
SMAD2 (UniProt Q15796)	0.034 (inactive)
STXBP2 isoform 3 (UniProt Q15833)	0.046 (inactive)
SPIRE1 (UniProt Q08AE8)	0.022 (inactive)
TGFBR1 isoform 2 (UniProt P36897)	0.017 (inactive)
STK38L (UniProt Q9Y2H1)	0.036 (inactive)

Target	log2 fold change
SRC isoform 2 (UniProt P12931)	-0.104 (inactive)
SRSF6 (UniProt Q13247)	-0.068 (inactive)
TFAM (UniProt Q00059)	-0.151 (inactive)
SLC39A11 (UniProt Q8N1S5)	-0.059 (inactive)
TM9SF4 (UniProt Q92544)	0.044 (inactive)
SLC25A38 (UniProt Q96DW6)	0.02 (inactive)
SSBP4 (UniProt Q9BWG4)	0.018 (inactive)
TAOK3 (UniProt Q9H2K8)	0.106 (inactive)
SRI (UniProt P30626)	0.027 (inactive)
SNX15 (UniProt Q9NRS6)	0.113 (inactive)
SRXN1 (UniProt Q9BYN0)	-0.039 (inactive)
STX7 (UniProt O15400)	-0.002 (inactive)
SMARCA4 (UniProt P51532)	0.102 (inactive)
TATDN2 (UniProt Q93075)	-0.52 (active)
TACC2 (UniProt O95359)	0.003 (inactive)
SOAT1 (UniProt P35610)	0.112 (inactive)
SP1 (UniProt P08047)	-0.057 (inactive)

These targets were tested with O=C(O)c1ccc2c(c1)nc(Nc1cccc(Cl)c1)c1ccncc12 [silmitasertib] in the same assay as above.
How it was run: as §1

Target	log2 fold change
SYNE2 isoform 2 (UniProt Q8WXH0)	-0.056 (inactive)
SPAG9 (UniProt O60271)	0.038 (inactive)
SRFBP1 (UniProt Q8NEF9)	0.054 (inactive)
SMC5 (UniProt Q8IY18)	0.052 (inactive)
SLC38A7 (UniProt Q9NVC3)	0.022 (inactive)
SLC30A10 (UniProt Q6XR72)	-0.05 (inactive)
TK1 (UniProt K7ERV3)	-0.039 (inactive)
SMCHD1 (UniProt A6NHR9)	0.095 (inactive)
SLC44A2 isoform 2 (UniProt Q8IWA5)	-0.071 (inactive)
SYNE1 (UniProt Q8NF91)	-0.03 (inactive)
TENT5C (UniProt Q5VWP2)	-0.038 (inactive)
SRCAP (UniProt Q6ZRS2)	-0.022 (inactive)
TBC1D20 isoform 3 (UniProt Q96BZ9)	0.03 (inactive)
STK11IP (UniProt Q8N1F8)	0.217 (inactive)
SMAD2 (UniProt Q15796)	-0.073 (inactive)
STXBP2 isoform 3 (UniProt Q15833)	0.112 (inactive)
SPIRE1 (UniProt Q08AE8)	-0.008 (inactive)
TGFBR1 isoform 2 (UniProt P36897)	0.073 (inactive)
STK38L (UniProt Q9Y2H1)	0.101 (inactive)

Target	log2 fold change
STARD3 (UniProt Q14849)	0.053 (inactive)
SRC isoform 2 (UniProt P12931)	0.122 (inactive)
SRSF6 (UniProt Q13247)	-0.254 (inactive)
TEX30 (UniProt Q5JUR7)	0.073 (inactive)
TFAM (UniProt Q00059)	0.011 (inactive)
SLC39A11 (UniProt Q8N1S5)	0.078 (inactive)
TM9SF4 (UniProt Q92544)	0.03 (inactive)
SLC25A38 (UniProt Q96DW6)	0.069 (inactive)
SSBP4 (UniProt Q9BWG4)	-0.008 (inactive)
TAOK3 (UniProt Q9H2K8)	0 (inactive)
SRI (UniProt P30626)	-0.004 (inactive)
SNX15 (UniProt Q9NRS6)	0.276 (inactive)
SRXN1 (UniProt Q9BYN0)	-0.059 (inactive)
STX7 (UniProt O15400)	0.017 (inactive)
SMARCA4 (UniProt P51532)	-0.017 (inactive)
TACC2 (UniProt O95359)	0.116 (inactive)
SOAT1 (UniProt P35610)	0.084 (inactive)
SP1 (UniProt P08047)	-0.007 (inactive)
